# According to PubChem BioAssay AID651780 (The Scripps Research Institute Molecular Screening Center, 2012):
# Among all 2,400 compounds or so, about 1,800 (75%) were called active. No stated cut-off is given here; in the data, active means inhibition above about 22%; inactive means the rest. So high a share suggests a set chosen from earlier hits. The list is a sample of the results.
# Experiment: nonselective antagonists in TAAR1 counter-screen cells, counter-screen for hTAAR1 antagonist project, cell-based, fluorescence, calcium (AID 651780);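 further: CHO-Ga16 host cells stimulated with ATP at an EC80 level; 0% = agonist EC80 plus vehicle and 100% = vehicle without agonist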
# Conditions: counterscreen cell line, antagonist mode, at 3 µM, stronger effect = higher value
row,Structure (SMILES),inhibition
1,COc1ccc(NC(=O)c2cc(-c3ccc(C)o3)nc3ccccc23)cc1,36.1% (active)
2,CC(C)N(Cc1ccccc1)C(=O)COC(=O)c1ccccc1SCC(=O)N1CCCC1,30.8% (active)
3,Oc1ccccc1N1CCN(c2ncnc3sc(-c4ccccc4)cc23)CC1,30.2% (active)
4,CC(=O)N1CCN(C(=O)c2cc(-c3ccc(Cl)s3)nc3ccccc23)CC1,26.1% (active)
5,COc1ccc(C(=O)Nc2ccccc2C(=O)N/N=C/c2ccc(O)c(OC)c2)cc1,38.3% (active)
6,CCN=C1SC(CC(=O)Nc2ccc(C)cc2)C(=O)N1CC (stereo not given),29.4% (active)
7,Cc1onc(-c2c(F)cccc2Cl)c1C(=O)Nc1cccc(S(=O)(=O)N2CCCCC2)c1,19.7% (inactive)
8,C[C@H](NC(=O)c1nc[nH]c1C(=O)NCC(=O)OC(C)(C)C)C(=O)OCc1ccccc1,23.6% (active)
9,O=S1(=O)c2c(cccc2N2CCCCC2)O[C@H](COCc2ccccc2)CN1C1CC1,32.5% (active)
10,COc1ccc(N(CC(=O)N/N=C/c2cccs2)S(=O)(=O)c2ccc(OC)c(OC)c2)cc1,25.2% (active)
11,O=C(NCc1ccc2c(c1)OCO2)c1c(-c2ccsc2)sc2ccccc12,21.1% (inactive)
12,CCOC(=O)C1C(c2ccc(OC)c(OC)c2)c2c([nH][nH]c2=O)CC1(C)O (stereo not given),25.2% (active)
13,CC(=O)n1cc([C@H]2C=C(C(=O)N3CCOCC3)O[C@@H](OCc3ccc(CO)cc3)C2)c2ccccc21,24.4% (active)
14,COc1ccc(NC(=O)C2CCCN(S(=O)(=O)c3cccc4cccnc34)C2)cc1OC (stereo not given),29.3% (active)
15,Oc1ccc(/C=N/Nc2nc(-c3ccccc3F)nc3ccccc23)c(O)c1,38.2% (active)
16,CCOc1ccc(N2CC(C(=O)N/N=C/c3sccc3C)CC2=O)cc1 (stereo not given),10.5% (inactive)
17,Clc1ccc(Nc2ncnc3c2nnn3Cc2ccccc2)cc1,9.4% (inactive)
18,O=C(OCC(=O)N(CCc1ccccc1)Cc1ccccc1)c1ccccc1[N+](=O)[O-],33.2% (active)
19,COC(=O)Cc1nnn2c1[C@H](C)[C@H](c1ccccc1Br)OCC2,0.66% (inactive)
20,COc1ccc(CCNC(=O)c2ccc(CS(=O)(=O)c3ccc(Br)cc3)o2)cc1OC,35% (active)
21,CC(=O)OCCN(CCCn1c(-c2ccncc2)nc2ccccc21)c1nc(-c2ccc(C)cc2)cs1,24.1% (active)
22,COc1cc2ccccc2cc1C(=O)Nc1ccc(NC(=O)c2cccs2)cc1,27.7% (active)
23,O=C(NCC1CCCO1)c1cc2c([nH]c3ccccc32)c(-c2ccc(F)cc2)n1 (stereo not given),30.9% (active)
24,CCc1ccc2c(c1)NC(=O)C2(C)Cc1ccc(OC(F)(F)F)cc1 (stereo not given),4.79% (inactive)
25,COc1ccc(CCNC2=C(Cl)C(=O)N(Cc3ccccc3)C2=O)cc1OC,31.3% (active)
26,OC(c1ccccc1)(c1ccccc1)C1CCN(CCCOc2ccc(-c3ccsc3)cc2)CC1,40.2% (active)
27,Cc1cccc(NC(=O)c2nc[nH]c2C(=O)NCC(=O)OCc2ccccc2)c1,26% (active)
28,COc1cc(/C=C2/C(=O)ON=C2C)ccc1OCc1ccccc1F,57.1% (active)

row,Structure (SMILES),inhibition
1,COc1cc(SC#N)ccc1N=Cc1c(C)[nH]n(-c2ccc(C)cc2)c1=O,87.2% (active)
2,C=CCC[C@H](Cc1ccc(F)cc1)C(=O)OC[C@H](C)NC(=O)[C@H](CC=C)CC(=O)N(CCO)Cc1ccccc1,27.6% (active)
3,COC(=O)Cc1nnn2c1[C@H](C)[C@H](c1ccccc1[N+](=O)[O-])OCC2,5.35% (inactive)
4,Cc1ccc(-n2c(C)cc(/C=N\NC(=O)CC(=O)NC(C)C)c2C)cc1,7.15% (inactive)
5,COc1ccc(-c2cc(C(=O)N(C)Cc3ccc(OC)c(OC)c3OC)c3ccccc3n2)cc1OC,30.9% (active)
6,Cc1cc(C(C)(C)C)oc1C(=O)N(CC(=O)NC1CCCC1)Cc1ccc(Cl)cc1,36% (active)
7,N#Cc1cccc(NC(=O)COC(=O)c2ccccc2C(=O)c2ccc(Cl)c([N+](=O)[O-])c2)c1,36.1% (active)
8,O=C(Nc1ccc(-c2nnc(-c3ccccc3)o2)cc1)c1ccc(Br)o1,16% (inactive)
9,COC(=O)C1=C(C)N(Cc2ccc(F)cc2)C(=S)NC1c1cccc(Cl)c1 (stereo not given),23.3% (active)
10,COc1ccc(CC(=O)Nc2c(C(N)=O)oc3ccccc23)cc1,22.3% (active)
11,CCCCNc1c(-c2cccc(Sc3ccc(OC)cc3)c2)nc2ccccn12,42.4% (active)
12,O=C(NCCN1CCOCC1)c1ccccc1N1C(=O)[C@@H]2Cc3c([nH]c4ccccc34)C(c3cccc(Cl)c3)N2C1=O (stereo not given in full),26.3% (active)
13,Cc1nn(-c2ccccc2)c(C)c1NC(=O)COC(=O)c1cc(Cl)ccc1O,32.8% (active)
14,COc1ccc(-c2cc(C(=O)N(C)CC(=O)Nc3ccccc3Cl)c3ccccc3n2)cc1OC,27.4% (active)
15,C[C@@H]1CN([C@@H](C)CO)S(=O)(=O)c2ccc(C#Cc3cccc(F)c3)cc2O[C@H]1CN(C)S(=O)(=O)c1cn(C)cn1,38.3% (active)
16,O=C(CCc1ccccc1)Nc1cccc(-c2nnc(-c3ccco3)o2)c1,25.8% (active)
17,Cc1cccc(NC(=O)c2ccc(COc3ccccc3[N+](=O)[O-])o2)n1,15.8% (inactive)
18,CSc1ncnc2c1ncn2CC(=O)C1CCC2C3CCC4=CC(=O)CCC4(C)C3CCC12C (stereo not given),49.7% (active)
19,CC/C(=N/Nc1ccccc1)c1cnnc(SC)n1,16.8% (inactive)
20,C=CCc1cc(S(=O)(=O)c2ccc(O)c(CC=C)c2)ccc1O,18.2% (inactive)
21,O=C(N/N=C/c1ccc(OC(=O)c2ccccc2Cl)cc1)c1ccc(O)cc1,36.3% (active)
22,C=CCn1c(SCc2cccc(F)c2)nc2cc(C(=O)N3CCC(C(N)=O)CC3)ccc2c1=O,25.6% (active)
23,COc1ccc(-c2nn(-c3ccccc3)cc2C(=O)Nc2nccs2)cc1OC,24.8% (active)
24,Cn1c(C(=O)NCCc2ccsc2)cc2c(=O)n(C)c3ccccc3c21,27.8% (active)
25,COc1cc(OC)cc(C(=O)OCC(=O)Nc2sccc2C(N)=O)c1,27.8% (active)
26,Cc1ccccc1OCC(=O)Nc1ccc(N2CCN(C(=O)C(C)C)CC2)c(Cl)c1,43.2% (active)
27,C[C@H](O)[C@@H]1C(=O)N2CCc3c([nH]c4c(-c5ccc6c(c5)OCO6)cccc34)[C@@H]2C[C@@H]1N(C)C(=O)c1ccco1,35.2% (active)
